Source: PubChem BioAssay (NCATS)
Results filed as inconclusive are left out. Calls of active or inactive are those of the source. Calls follow the shape of the dose curve; as a rule, active = well fitted inhibition curve with a large enough effect; inconclusive = small, poorly fitted or top-dose-only effect; inactive = flat fitted curve, though single readings scatter. Bridge positions count the residues as written; N and C are the ends. Square brackets hold non-standard residues; d marks the D form. Peptide text beside a SMILES is read from it. * marks the point of attachment. Ileψ(thiazoline)Cys = CC[C@H](C)[C@H](N)C1=N[C@H](C(=O)*)CS1; d(aIle) = CC[C@H](C)[C@@H](N)C(=O)O; dOrn = NCCC[C@@H](N)C(=O)O

test system: CP256; assay: qHTS profiling for inhibitors of Plasmodium falciparum proliferation (AID 504749); also: nearly all actives have a fitted effect of over 60% in size; settings: P. falciparum in erythrocytes, SYBR Green DNA, 72 h; series mostly up to 12.8 µM
Summary of the method: (§1)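 Quantitative HTS: compounds pinned into medium, infected erythrocytes added (0.3% parasitemia, 2.5% hematocrit), 72 h culture at 37 C under 5% CO2. Saponin/Triton lysis with SYBR Green I, overnight RT, then fluorescence read.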
Potency is read from the fitted curve at half-maximal effect.

Potency, active:
O=C(N/N=C\c1ccc([N+](=O)[O-])o1)c1ccc(O)cc1 3.55 µM

Potency, inactive:
C[C@@H]1C[C@H]2[C@@H]3C[C@H](F)C4=CC(=O)C=C[C@@]4(C)[C@]3(F)[C@H](O)C[C@]2(C)[C@@]1(O)C(=O)CO
C[C@H](O)Cn1cnc2c1c(=O)n(C)c(=O)n2C
CCCCC[C@H](O)/C=C\[C@@H]1[C@H](O)CC(=O)[C@@H]1CCCCCCC(=O)O
CC(=C(CCOP(=O)(O)O)SC(=O)c1ccccc1)N(C=O)Cc1cnc(C)nc1N
NC[C@@H]1O[C@@H](O[C@H]2[C@H](O)[C@H](O[C@@H]3O[C@H](CO)[C@@H](O)[C@H](N)[C@@H]3O)[C@@H](N)C[C@H]2N)[C@H](N)C[C@@H]1O
CCc1c(C)[nH]c2c1C(=O)[C@H](CN1CCOCC1)CC2
C=C1c2c(Cl)ccc(O)c2C(O)=C2C(=O)[C@@]3(O)C(O)=C(C(N)=O)C(=O)[C@@H](N(C)C)[C@@H]3[C@@H](O)[C@H]12
CC[C@H](C)[C@H](N)C1=N[C@H](C(=O)N[C@@H](CC(C)C)C(=O)N[C@@H](CCC(=O)O)C(=O)N[C@@H](C(=O)N[C@H]2CCCCNC(=O)[C@@H](CC(N)=O)NC(=O)[C@@H](CC(=O)O)NC(=O)[C@@H](Cc3cnc[nH]3)NC(=O)[C@@H](Cc3ccccc3)NC(=O)[C@@H]([C@@H](C)CC)NC(=O)[C@@H](CCCN)NC2=O)[C@@H](C)CC)CS1 ({Ileψ(thiazoline)Cys}-LE[d(aIle)]K[dOrn][d(aIle)][dF][dH][dD][dN]; lactam 4-C)
CCOC(=O)O[C@@H](C)OC(=O)[C@@H]1N2C(=O)[C@@H](NC(=O)[C@@H](N)c3ccccc3)[C@H]2SC1(C)C
Cc1cccc(CN2CCN([C@@H](c3ccccc3)c3ccc(Cl)cc3)CC2)c1
Cc1ccsc1/C=C\C1=NCCCN1C
O=C(O)COCCN1CCN([C@@H](c2ccccc2)c2ccc(Cl)cc2)CC1
C#C[C@]1(O)CC[C@@H]2[C@H]3CCC4=CCCC[C@@H]4[C@@H]3CC[C@@]21C
CC1(C)[C@@H](OC(=O)CCC(=O)O)CC[C@@]2(C)[C@H]1CC[C@@]1(C)[C@H]2C(=O)C=C2[C@H]3C[C@](C)(C(=O)O)CC[C@]3(C)CC[C@@]21C
C[C@H](CCC(=O)O)[C@H]1CC[C@@H]2[C@@H]3[C@@H](O)C[C@H]4C[C@@H](O)CC[C@@]4(C)[C@H]3CC[C@@]21C

test system: CP260; assay: as above; settings: P. falciparum in erythrocytes, SYBR Green DNA, 72 h; series mostly up to 12.8 µM
Summary of the method: as §1

Potency, active:
CCC(=O)OCC(=O)[C@@]1(OC(=O)CC)[C@H](C)C[C@@H]2[C@@H]3[C@H]([C@@H](O)C[C@@]21C)[C@]1(C)C=CC(=O)C=C1C[C@@H]3Cl 3.98 µM
O=C(N/N=C\c1ccc([N+](=O)[O-])o1)c1ccc(O)cc1 2.51 µM

Potency, inactive:
C[C@@H]1C[C@H]2[C@@H]3C[C@H](F)C4=CC(=O)C=C[C@@]4(C)[C@]3(F)[C@H](O)C[C@]2(C)[C@@]1(O)C(=O)CO
C[C@H](O)Cn1cnc2c1c(=O)n(C)c(=O)n2C
CCCCC[C@H](O)/C=C\[C@@H]1[C@H](O)CC(=O)[C@@H]1CCCCCCC(=O)O
CC(=C(CCOP(=O)(O)O)SC(=O)c1ccccc1)N(C=O)Cc1cnc(C)nc1N
NC[C@@H]1O[C@@H](O[C@H]2[C@H](O)[C@H](O[C@@H]3O[C@H](CO)[C@@H](O)[C@H](N)[C@@H]3O)[C@@H](N)C[C@H]2N)[C@H](N)C[C@@H]1O
CCc1c(C)[nH]c2c1C(=O)[C@H](CN1CCOCC1)CC2
CC[C@H](C)[C@H](N)C1=N[C@H](C(=O)N[C@@H](CC(C)C)C(=O)N[C@@H](CCC(=O)O)C(=O)N[C@@H](C(=O)N[C@H]2CCCCNC(=O)[C@@H](CC(N)=O)NC(=O)[C@@H](CC(=O)O)NC(=O)[C@@H](Cc3cnc[nH]3)NC(=O)[C@@H](Cc3ccccc3)NC(=O)[C@@H]([C@@H](C)CC)NC(=O)[C@@H](CCCN)NC2=O)[C@@H](C)CC)CS1 ({Ileψ(thiazoline)Cys}-LE[d(aIle)]K[dOrn][d(aIle)][dF][dH][dD][dN]; lactam 4-C)
CCOC(=O)O[C@@H](C)OC(=O)[C@@H]1N2C(=O)[C@@H](NC(=O)[C@@H](N)c3ccccc3)[C@H]2SC1(C)C
Cc1ccsc1/C=C\C1=NCCCN1C
O=C(O)COCCN1CCN([C@@H](c2ccccc2)c2ccc(Cl)cc2)CC1
C#C[C@]1(O)CC[C@@H]2[C@H]3CCC4=CCCC[C@@H]4[C@@H]3CC[C@@]21C
CC1(C)[C@@H](OC(=O)CCC(=O)O)CC[C@@]2(C)[C@H]1CC[C@@]1(C)[C@H]2C(=O)C=C2[C@H]3C[C@](C)(C(=O)O)CC[C@]3(C)CC[C@@]21C
C[C@H](CCC(=O)O)[C@H]1CC[C@@H]2[C@@H]3[C@@H](O)C[C@H]4C[C@@H](O)CC[C@@]4(C)[C@H]3CC[C@@]21C
CN1CCO[C@H](c2ccccc2)c2ccccc2C1
